This is one part of a sample in which hits are shown more often than they occur.
Tb PYK inh – T. brucei pyruvate kinase inhibition; Potency, µM (highest dose often 76.8 µM), for inactives: at the highest dose activity, negative = inhibition, actives largely listed as inhibitors; Q57TT1; TbPYK enzyme, Kinase-Glo Plus ATP luminescence, 45 min; 410,000 compounds, 0.12% hits; also: potency is read from the fitted curve at half-maximal effect; % is scaled to controls: 0 for no effect and ±100 for the full control effect; nearly all actives have a fitted effect of over 50% in size
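Quantitative HTS: titrated library compounds versus trypanosomal pyruvate kinase in TEA buffer (pH 7.2) containing KCl, MgCl2, BSA and Tween-20. Reactions were initiated with ADP, 130 uM final. Kinase-Glo Plus luminescence was read after 45 min at RT.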
Giardia FBPA inh – blocks Giardia fructose-bisphosphate aldolase activity; A8B2U2; purified Giardia FBPA; Potency, µM (series often up to 59.6 µM), without a hit: at the top dose activity, negative = inhibition, usual class: inhibitors; 290,000 compounds, 0.71% hits; AID 2451; also: potency is read from the fitted curve at half-maximal effect; % is scaled to controls: 0 for no effect and ±100 for the full control effect; nearly all actives have a fitted effect of over 55% in size
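40 nM FBPA preincubated 10 min at RT with compound (up to 57.5 uM final), then substrate plus GAPDH/TPI/NAD/arsenate coupling and diaphorase/resazurin added. Fluorescence read after 20 min at RT, 525/598 nm.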
LmPK inhibitor – blocks Leishmania mexicana pyruvate kinase activity; 290,000 compounds, 0.37% hits; Potency, µM (top dose mostly 57.5 µM), without a hit: at the top dose activity change, negative = inhibition, hits mostly inhibitors; AID 1721; Q27686; purified LmPK, Kinase-Glo ATP luminescence, 1 h; also: potency is read from the fitted curve at half-maximal effect; % is scaled to controls: 0 for no effect and ±100 for the full control effect
Target sequence (Q27686 whole entry, looked up): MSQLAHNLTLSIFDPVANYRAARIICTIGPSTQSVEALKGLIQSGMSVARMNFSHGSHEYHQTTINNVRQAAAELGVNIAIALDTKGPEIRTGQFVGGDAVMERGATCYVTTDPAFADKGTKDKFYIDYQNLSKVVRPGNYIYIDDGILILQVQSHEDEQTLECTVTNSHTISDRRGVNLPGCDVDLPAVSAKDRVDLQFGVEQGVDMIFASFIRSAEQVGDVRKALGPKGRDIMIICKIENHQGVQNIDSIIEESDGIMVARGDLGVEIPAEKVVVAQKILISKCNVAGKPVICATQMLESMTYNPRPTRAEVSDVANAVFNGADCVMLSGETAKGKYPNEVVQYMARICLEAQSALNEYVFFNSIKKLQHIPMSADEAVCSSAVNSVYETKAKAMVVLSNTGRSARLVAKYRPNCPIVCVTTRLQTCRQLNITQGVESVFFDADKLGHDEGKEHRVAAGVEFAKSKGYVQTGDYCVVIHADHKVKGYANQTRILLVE
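In 50 mM imidazole pH 7.2 with 7 mM MgCl2, LmPK (0.1 nM) turned over PEP (0.5 mM) and ADP (0.1 mM) for 1 h at room temperature. Luciferase read-out of ATP.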
RE007 growth inh – less growth of the S. pombe RE007 Vpr strain. S. pombe RE007 Vpr strain, BacTiter-Glo ATP luminescence, 24 h. Potency, µM (series often up to 92.2 µM), inactives show top-dose activity change, negative = less growth, actives largely listed as inhibitors. 360,000 compounds, 0.21% hits; active = well fitted falling curve with a large enough effect; inconclusive = small, poorly fitted or top-dose-only effect; inactive = no such curve, though single readings can be large or run the other way; also: potency is read from the fitted curve at half-maximal effect; % is scaled to controls: 0 for no effect and ±100 for the full control effect; nearly all actives have a fitted effect of over 50% in size
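Fission yeast RE007 carrying one integrated HIV-1 vpr copy, seeded at OD 0.01 in PMG+AL medium with 23 nL pinned compound. Grown 24 h at 30 degrees; viability read by BacTiter-Glo luminescence after 5 min.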
CHX counter – affects cycloheximide protein synthesis inhibition readout, counter-screen. cell reporter, cycloheximide protein synthesis inhibition counterscreen. max response, %. 300,000 compounds, 12% hits; in the data active = max response mostly above about 13%, no sharp cut-off; inactive = mostly below about 14%; also: read at 38.3 µM for the half of the compounds with a filed dose; 0% is about no effect
Shiga toxin inh – Shiga toxin inhibition | Vero cells, Shiga toxin protein synthesis inhibition reporter | inhibition, % at 38.7 µM | 290,000 compounds, 9.2% hits; in the data active = inhibition mostly above about 28%, no sharp cut-off; inactive = mostly below about 43%; also: 0% is about no effect
* marks the source's active call; other numbers are inactive results; ? = inconclusive; / = not tested or not shown; [ ] = remark or other dose. Unless noted, calls follow the shape of the dose curve; as a rule, active = well fitted curve in the direction sought with a large enough effect; inconclusive = small, poorly fitted or top-dose-only effect, or another doubt; inactive = no such curve, though single readings can be large; an effect the other way counts as inactive or inconclusive.

SMILES	Tb PYK inh	Giardia FBPA inh	LmPK inhibitor	RE007 growth inh	CHX counter	Shiga toxin inh
Cc1snc(SCC(=O)c2ccc(F)cc2)c1C#N	0.7%	-17.7%	-1.8%	15.0%	34.4*	104.9*
CC1CC[C@@]2(C(=O)O)CC[C@]3(C)C(=CCC4[C@@]5(C)CCC(O)C(C)(C)C5CC[C@@]43C)C2C1C (stereo partly specified)	/	-8.4%	/	/	/	/
COc1ccc(-c2noc(-c3ccc(NC4CCCCC4)c([N+](=O)[O-])c3)n2)cc1	0.4%	/	/	/	/	/
O=C(Cc1cccs1)Nc1ccc(F)c(F)c1	-11.4%	12.4%	3.2%	-9.2%	-2.4	-3.5
c1ccc(-c2cc(CSc3nc4ccccc4[nH]3)on2)cc1	-1.6%	-16.3%	-8.1%	-11.2%	14.0	31.1
CC(C)Oc1ccc(C(=O)N2CCN(CCc3ccccn3)CC2)cc1	1.7%	/	/	/	/	/
Cc1ccc(NC(=O)CN2CCN(C3CCCCC3)C(=O)C2=O)cc1C	-2.7%	/	/	/	/	/
CO[C@H]1COC(=O)C/C=C\[C@H](C)COC(=O)[C@@H](C)NC(=O)C/C=C\[C@@H]1C	/	-0.9%[12.9 µM]	/	/	/	/
C(=N/N1CCN(c2ccccc2)CC1)/c1ccncc1	-5.1%	1.3%	-8.6%	-4.7%	17.0*	29.4*
O=C(N/N=C/C(Cl)=C\c1ccccc1)c1cccs1	-4.0%	-1.6%	-4.6%	?	51.2*	81.3*
Cc1[nH]c(=O)[nH]c(=O)c1/C=N/NC(=O)CCCCCNC(=O)OC(C)(C)C	4.2%	?	2.4%	-12.9%	-1.2	14.7
CCC(=O)N1CCN(c2ccc(NC(=O)c3cc4ccccc4o3)cc2Cl)CC1	3.9%	?	-1.4%	-12.8%	16.9*	-2.7
CCOC(=O)CSc1nc2cc3c(cc2c(=O)n1Cc1ccc(C(=O)NCCc2ccc(OC)c(OC)c2)cc1)OCO3	0.4%	/	/	/	/	/
Cc1cccc(Nc2nnc(SCC3CCCCO3)s2)c1 (stereo unspecified)	-15.4%	-2.2%	-10.5%	-29.7%	36.2*	49.4*
C/C(=N/NC(=O)c1ccc(C)s1)c1ccncc1	-11.2%	-10.0%	3.1%	13.0%	29.6*	60.4*
CC1(C)C2CC=C(/C=N/NC(=O)c3ccccc3O)C1C2 (stereo unspecified)	0.1%	-1.0%	-1.3%	-7.4%	7.8	36.0*
COc1ccc(Nc2ncnc3c2cnn3C)c(OC)c1	-15.2%	/	/	/	/	/
Cc1cc(NC(=O)c2cccc(Br)c2)no1	-9.4%	/	/	-2.2%	/	/
CC(C)NC(=O)COc1ccc(OCc2ccccc2)cc1	-0.1%	-0.1%	-7.4%	-10.5%	19.7*	29.4
CCCNC(=S)Nc1ccc(CC(=O)OC)cc1	-4.9%	5.7%	-0.3%	-11.2%	3.7	-7.5
O=C(O)c1ccccc1-c1csc(-c2ccccc2)n1	5.5%	9.5%	-7.5%	-13.7%	23.3*	79.0*
O=C(CCN1C(=O)c2ccccc2S1(=O)=O)NCc1ccc(F)cc1	0.6%	/	/	-6.6%	/	/
COCC1CCN(Cc2nc(-c3ccc4c(c3)OCO4)no2)C1 (stereo unspecified)	0.1%	-0.2%	3.1%	13.7%	38.6*	67.2*
O=[N+]([O-])c1ccccc1N/N=C/c1ccccc1	-11.6%	0.5%	-8.1%	0.4%	35.1*	62.4*
CN(C)S(=O)(=O)N1CCC(Oc2ccc(C(=O)NCCc3cscn3)cc2)CC1	3.7%	/	-1.2%	5.3%	-2.3	-5.3
SMILES	Tb PYK inh	Giardia FBPA inh	LmPK inhibitor	RE007 growth inh	CHX counter	Shiga toxin inh
COc1ccc(-c2nnc(SCC(=O)NC3CCCCC3)nc2-c2ccc(OC)cc2)cc1	6.9%	/	/	/	/	/
COc1ccc(C2=C(C)C(=O)N(Cc3ccc(C(=O)NCc4cccc(C)c4)cc3)S2(=O)=O)cc1	3.4%	/	/	/	/	/
CCNC(=O)Cn1c(-c2cccs2)cc2ccccc21	2.2%	/	/	/	/	/
C=CCn1c(=O)c2ccccc2n2c(SCc3nc4ccccc4s3)nnc12	-6.2%	-11.3%	-9.8%	-3.0%	44.8*	131.4*
Cc1cc(C(=O)CSc2ncnc3ccccc23)c(C)n1C1CC1	-3.4%	/	/	-12.1%	/	/
O=C(Nc1cccnc1)c1cc(F)c(F)cc1Cl	3.0%	0.5%	1.5%	-6.2%	-5.6	-5.0
O=C(CSc1ccccn1)N1CCc2ccccc21	-6.0%	-7.3%	?	-2.2%	40.2*	115.9*
